Data from PubChem BioAssay AID720504 (National Center for Advancing Translational Sciences (NCATS), 2013).
Among all 360,000 compounds or so, about 10,000 (2.8%) were called active. Inconclusive results (about 4%) are left out. This excerpt belongs to a sample that is enriched for actives. Unmarked numbers belong to inactive results. Calls follow the shape of the dose curve; as a rule, active = well fitted inhibition curve with a large enough effect; inconclusive = small, poorly fitted or top-dose-only effect; inactive = flat fitted curve, though single readings scatter.

Molecular target: Serine/threonine-protein kinase PLK1 (Homo sapiens) (UniProt P53350)
Test: qHTS for Inhibitors of PLK1-PDB (polo-like kinase 1 - polo-box domain): Primary Screen; also: nearly all actives have a fitted effect of over 65% in size; as to max response, negative = inhibition: series mostly up to about 57 µM
Settings: Plk1 PBD binding of FITC phosphopeptide, fluorescence polarization
% is scaled to controls: 0 for no effect and ±100 for the full control effect; potency is read from the fitted curve at half-maximal effect.

Serine/threonine-protein kinase PLK1 (Homo sapiens), sequence (P53350 whole entry, looked up, the tested form may be a part): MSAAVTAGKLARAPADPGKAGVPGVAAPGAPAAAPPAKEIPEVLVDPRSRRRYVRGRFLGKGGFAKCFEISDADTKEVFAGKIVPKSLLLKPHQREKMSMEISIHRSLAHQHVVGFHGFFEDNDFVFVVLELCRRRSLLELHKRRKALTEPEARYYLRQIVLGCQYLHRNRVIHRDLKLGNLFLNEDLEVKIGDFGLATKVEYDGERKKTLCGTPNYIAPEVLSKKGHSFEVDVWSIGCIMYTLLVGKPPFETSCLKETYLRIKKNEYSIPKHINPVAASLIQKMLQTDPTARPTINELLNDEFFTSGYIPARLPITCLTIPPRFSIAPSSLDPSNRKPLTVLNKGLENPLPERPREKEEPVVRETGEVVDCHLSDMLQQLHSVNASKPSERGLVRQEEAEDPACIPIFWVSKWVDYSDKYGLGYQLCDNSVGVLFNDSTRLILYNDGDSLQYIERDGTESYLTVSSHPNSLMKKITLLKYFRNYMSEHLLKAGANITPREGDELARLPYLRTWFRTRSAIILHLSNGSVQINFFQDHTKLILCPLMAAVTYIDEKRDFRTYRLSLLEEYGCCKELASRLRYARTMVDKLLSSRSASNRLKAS

| SMILES | Potency | max response, negative = inhibition |
| --- | --- | --- |
| COCCCNC(=O)c1ccc(-c2c(C)noc2C)c2ccoc12 | – | -2.73% |
| CC(C)N1C(=O)c2ccccc2NC(=O)C1C(=O)NCc1cccs1 (stereo unspecified) | – | -1.29% |
| Cn1c(Cn2nnc3ccccc32)nnc1SCC(=O)c1ccccc1F | – | -9.05% |
| N#CC1=C(N)Oc2[nH]c(=S)[nH]c(=O)c2C12C(=O)Nc1ccccc12 (stereo unspecified) | 2.67 µM (active) | – |
| COC(=O)[C@]12CCCCC=C1N(CCC1=CCCCC1)C(=O)[C@H](CC(=O)NCC1CCCCC1)C2 | – | -2.73% |
| CCCNC(=O)C1(C)CCN1C(=O)Cc1ccc(-c2ccccc2)cc1 (stereo unspecified) | – | -9.86% |
| Cc1cn([C@H]2C[C@H](O)[C@@H](CNC(=O)[C@H](N)Cc3cccnc3)O2)c(=O)[nH]c1=O | – | -0.77% |
| O=C1Nc2ccccc2NC(c2ccc3c(c2)OCO3)=C1N(Cc1ccc(F)cc1)C(=O)c1ccco1 | – | -4.45% |
| COc1ccc(NC(=O)C[C@H]2C(=O)N(CCc3ccccc3)C[C@@H]2C)cc1 | – | -7.3% |
| COc1ccc(-c2cc(C(=O)N/N=C/c3cccnc3)c3ccccc3n2)c(OC)c1 | – | 1.56% |
| CCN(CC(=O)NC1CCS(=O)(=O)C1)c1nc(-c2cccnc2)nc2ccccc12 (stereo unspecified) | – | -6.17% |
| Cc1cc(C(=O)OCC(=O)Nc2nnc(C(C)C)s2)c2ccccc2n1 | – | -7.1% |
| Cn1nnnc1SCc1cc(=O)[nH]c2ccccc12 | – | -18.7% |
| O=C(Nc1cccc2cccnc12)c1ccc2sc([C@H]3C[C@H](O)[C@@H](CO)O3)nc2c1 | – | 3.77% |
| Cc1no[n+]([O-])c1COc1ccccc1/C=C1\NC(=S)NC1=O | – | -11.5% |
| O=C(CCC1CCCN(C(=O)c2ccc(F)c(F)c2)C1)N1CCN(c2ccccn2)CC1 (stereo unspecified) | – | -12.1% |
| O=C(CC(CC(=O)c1ccccc1)c1ccco1)c1ccccc1 | – | 13.6% |
| O=C(NC1CCCC1)C1c2ccccc2OCC(=O)N1Cc1ccccc1 (stereo unspecified) | – | -5.56% |
| Cc1ccccc1-c1nc(NC(C)C)nc2cc(-c3ccccc3)sc12 | – | -6.2% |
| Cc1cc(Br)cn2c(Cc3ccccc3C(F)(F)F)c(C3CCCCC3)nc12 | – | -6.9% |
| CCCS(=O)(=O)C(=C1Nc2ccccc2N1)S(=O)(=O)CCC | – | -1.93% |
| O=C(Oc1ccc([N+](=O)[O-])cc1)c1ccc2ccccc2n1 | – | -21.6% |
| O=C(NCc1ccc(F)cc1F)[C@@H]1CCCN1C(=O)[C@@H]1CCCN1C(=O)c1cccc(Cl)c1 | – | -3.81% |

| SMILES | Potency | max response, negative = inhibition |
| --- | --- | --- |
| CCOc1c(Br)cc(/C=C2\C(=O)N(CCC#N)N=C2C)cc1OC | 1.06 µM (active) | – |
| CCCC/C=C/c1cccc2nncn12 | – | 0.37% |
| O=C(c1ccco1)N1CCN(C(=O)C2CC(c3ccc(F)cc3)=NO2)CC1 (stereo unspecified) | 26.7 µM (active) | – |
| COCC(=O)N(C)C[C@H]1Oc2cc(Br)ccc2S(=O)(=O)N([C@H](C)CO)C[C@H]1C | – | 4.87% |
| CCCNC(=O)c1c(Cl)cnn1-c1ccc(C)cc1 | – | -6.94% |
| CCCS(=O)(=O)NC(=O)C1(C)CCN(C(=O)c2sccc2C)C1 (stereo unspecified) | – | -7.96% |
| CC(C)CNC(=O)C1(C)CCCN1C(=O)CSc1ccccc1 (stereo unspecified) | – | -9.29% |
| CCCNC(=O)c1cc2c(c(-c3cccc(-c4ccc(C#N)cc4)c3)n1)[C@@H](CCO)N(C(=O)CC)C2 | – | -12.5% |
| CCC(C)CN1C(=O)CN(S(C)(=O)=O)CC1(C)C(=O)Nc1ccc2c(c1)OCCO2 (stereo unspecified) | – | -14.3% |
| COc1cccc(-c2cnc3c(NC(C)=O)cc(-c4cccc(NC(C)=O)c4)cn23)c1 | – | -1.26% |
| CC(C)CCN1CCN(Cc2ccc(C(F)(F)F)cc2)CC1CCO (stereo unspecified) | – | 4.35% |
| COCc1[nH]nc2c1C(C1C=CCCC1)C(C#N)=C(N)O2 (stereo unspecified) | – | -8.66% |
| O=C(CNC(=O)N1CC(=O)Nc2ccccc21)Nc1ccc(Br)cc1F | – | -4.26% |
| CCCn1c(=O)c(C(=O)Nc2cc(C)ccn2)c(O)c2ccccc21 | – | -9.12% |
| COc1ccc(C(=O)CSc2nccc(=O)[nH]2)cc1 | – | -2.62% |
| O=C(N/N=C/c1cccc(Br)c1)c1ccc(N2CCCC2=O)cc1 | 26.7 µM (active) | – |
| COc1ccccc1C(=O)NC(=S)Nc1ccc(N2CCOCC2)cc1 | 26.7 µM (active) | – |
| CC(=O)c1cccc(NC(=O)c2cc(C)nn2-c2ccccc2)c1 | – | 5.02% |
| Cc1csc(SCC(=O)Nc2ccc(C)c(S(=O)(=O)N(C)C)c2)n1 | – | -2.14% |
| COc1cc(/C=N/NC(=S)Nc2cccnc2)cc(OC)c1O | – | -21% |
| O=C(O)c1cccc(S(=O)(=O)Nc2ccc(O)cc2Sc2nc3ccccc3s2)c1 | 13.4 µM (active) | – |
| COc1ccc(CNC(=O)c2ccc(-c3cccnc3)c3ccoc23)cc1OC | – | -7.35% |
| CCCNC(=O)C1CC(=O)N(c2ccc(OCc3ccccc3)cc2)C1 (stereo unspecified) | – | 3.86% |

| SMILES | Potency | max response, negative = inhibition |
| --- | --- | --- |
| Cc1ccccc1S(=O)(=O)N1[C@@H](c2cccc(Cl)c2)C(C(=O)OC(C)(C)C)=CC[C@H]1c1ccc(Cl)cc1 | – | -12.6% |
| Cc1ccc(F)c(NC(=O)CCc2ccccc2)c1 | – | -9.88% |
| OC(c1ccccc1)c1nc(-c2cnc3ccccc3c2)cs1 (stereo unspecified) | – | 1.51% |
| C/C(=N\Nc1cccc(C(=O)O)c1)c1ccc2c(c1)Nc1ccccc1S2 | 26.7 µM (active) | – |
| CC(=O)Nc1cc(-c2ccc(N3CCN(C)CC3)cc2)cn2c(-c3ccc(F)cc3)cnc12 | – | 1.71% |
| O=C(NCc1ccccc1)C1c2ccccc2OCC(=O)N1C1CC1 (stereo unspecified) | – | 2.78% |
| O=C1CCC(=O)N1CCC(=O)N(C(=O)NC1CCCCC1)C1CCCCC1 | – | -3.92% |
| CCN(CC)S(=O)(=O)c1cccc(-c2n[nH]c(=S)n2/N=C/c2ccc(C(=O)OC)cc2)c1 | 10.6 µM (active) | – |
| CC(C)(C)Cc1c(C2CCCCC2)nc2ccc(Br)cn12 | – | 3.52% |
| Cc1ccccc1OC(=O)Cn1c(C(F)(F)F)nc2ccccc21 | 15 µM (active) | – |
| Cc1ccc([C@@H]2CC(=O)[C@@H]3CN(S(=O)(=O)c4ccc(C)cc4)[C@H](c4ccccc4F)C[C@@H]3N2S(=O)(=O)c2ccc(Cl)cc2)cc1 | – | 3.58% |
| Cc1ccc(C(=O)N(CN2CCCC2=O)c2ccc(F)cc2)cc1 | – | -5.15% |
| CC(C)CN1C(=O)CN(S(C)(=O)=O)CC1(C)C(=O)NCc1ccccc1 (stereo unspecified) | – | 4.65% |
| CCn1c(CC(=O)Nc2ccccc2)nnc1SCC(=O)N1CCOCC1 | – | -0.409% |
| Cc1c(Br)cc(C(=O)N2CCCCCC2)c(C)c1C | – | -5.8% |
| CNc1ccc(SC#N)cc1 | 23.8 µM (active) | – |
| O=C1NC(O)CCN1C1CC(O)C(CO)O1 (stereo unspecified) | – | -1.57% |
| CN(C)/C=C/C(=O)c1ccccc1F | – | -6.3% |
| Cc1nc2c(C(=O)NCc3ccc4c(c3)OCO4)c[nH]n2c(=O)c1Cc1ccccc1F | 21.2 µM (active) | – |
| CCOC(=O)Cc1c(C)nc2c(C#N)c(C)nn2c1C | 18.9 µM (active) | – |
| Cc1ccc(N2CC(C(=O)Nc3ccc(S(=O)(=O)N4CCCC4)cc3)CC2=O)cc1C (stereo unspecified) | – | -12.9% |
| NC(Cc1ccc(F)cc1)c1csc(Nc2nncc3ccccc23)n1 (stereo unspecified) | – | -1.72% |
| CC(C)(C)S(=O)N1Cc2cc(C(=O)NCCCN3CCOCC3)nc(-c3cccc(-c4cc5ccccc5o4)c3)c2[C@H]1CCO (stereo partly specified) | – | -5.28% |

| SMILES | Potency | max response, negative = inhibition |
| --- | --- | --- |
| CN(CC(=O)Nc1ccc(F)cc1)C(=O)c1ccc(-c2ccc(Cl)cc2)o1 | – | -3.69% |
| CCn1c(SCC(=O)Nc2nc(C)cs2)nnc1C(C)NC(=O)c1ccccc1 (stereo unspecified) | 29.9 µM (active) | – |
| COc1ccccc1OCCOc1ccc(/C=C2\C(=N)N3N=C(C)SC3=NC2=O)cc1 | – | -15.8% |
| CCN(CC)S(=O)(=O)c1ccc(N(C)Cc2ccc(C(F)(F)F)cc2)nc1 | 29.9 µM (active) | – |
| CC(C)(O)C1=C[N+](=O)CC=C1 | – | -9.3% |
| O=C(CSc1nnc(-c2ccccn2)n1-c1ccccc1)Nc1ccc2c(c1)OCO2 | – | -6.44% |
| C[C@H](CO)N1C[C@H](C)[C@H](CN(C)C(=O)c2ccncc2)OCc2ccccc2-c2c(n(C)c3ccccc23)C1=O | – | -5.78% |
| CSCCC(C(=O)NC(C)(C)C)n1c(-c2ccccc2)nc2ccccc21 (stereo unspecified) | – | -11.3% |
| Cc1ccc(-n2c(C)cc(C(=O)CN3C(=O)C(=O)N(C4CCCC4)C3=O)c2C)cc1 | 26.7 µM (active) | – |
| CCc1ccccc1N(CC(=O)NCC1CCCO1)C(=O)CCC(=O)Nc1nccs1 (stereo unspecified) | 21.2 µM (active) | – |
| O=C(CC(n1cncn1)C(Cl)(Cl)Cl)c1ccc([N+](=O)[O-])cc1 (stereo unspecified) | 23.8 µM (active) | – |
| O=[N+]([O-])c1ccc(N2CCSCC2)cc1O | – | 2.23% |
| N#CC1=C(N)Oc2n[nH]c(CSc3ccccc3)c2C12C(=O)Nc1ccccc12 (stereo unspecified) | – | -12.8% |
| Cc1nnc(Sc2nc3c(c(=O)[nH]c(=O)n3C)n2Cc2ccccc2)s1 | – | 0.479% |
| CCc1nc2c(OCc3ccccc3)cccn2c1N(C)C(=O)c1ccco1 | – | 3.35% |
| O=C(Oc1ccc(F)cc1)N1CCOCC1 | – | -11.5% |
| CCCCNC(=O)C[C@@H]1C[C@@]2(C(=O)OCC)CCC=C2N(Cc2ccco2)C1=O | – | -10.8% |
| O=C(Nc1ccc(N2CCOCC2)cc1)c1ccc2c(c1)OCO2 | 26.7 µM (active) | – |
| Cn1c(NCc2cccnc2)nc2cc(-c3ccc(F)cc3)sc2c1=O | – | -3.07% |
| COc1ccc(C(O)C(O)(C(=O)OC(C)C)c2ccc(C)cc2)cc1 (stereo unspecified) | – | -13.4% |
| CC(=O)Nc1ccc(CN2CCN(Cc3ccc(F)c(F)c3)C(CCO)C2)cc1 (stereo unspecified) | 18.9 µM (active) | – |
| CCc1noc(C)c1C(=O)OCC(=O)c1ccc(NC(=O)CC(C)C)cc1 | – | -8.24% |
